Experimental data from PubChem BioAssay (NCI).
“And” between values parts separate entries of the source, which are not always exact repeats. Equal values may be shown once. This is part of a sample that, as a whole, favours compounds with a hit. Of some 83,000 tested, about 20% had one in any assay.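 How to read the values: 0–100, growth inhibition (40 = 60% inhibited); 0, no net growth; -100 to 0, cell death (-40 = 40% of starting cells died; -100 = all dead).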 The source made the active and inactive calls. Rule for the calls: active = growth percent below 10; inactive = the rest.

Key:
Experiment in all cases: NCI-60 one-dose screen, 48 h (100 = growth as untreated, 0 = no growth, -100 = all killed)
Conditions in all cases: 10 µM unless noted
[1] = tested on: SK-MEL-2 melanoma
[2] = tested on: EKVX NSCLC
[3] = tested on: SN12C renal
[4] = tested on: UO-31 renal
[5] = tested on: TK-10 renal
[6] = tested on: ACHN renal
[7] = tested on: CAKI-1 renal
[8] = tested on: A498 renal
[9] = tested on: CCRF-CEM leukemia
[10] = tested on: MOLT-4 leukemia

SMILES | growth [1] | growth [2] | growth [3] | growth [4] | growth [5] | growth [6] | growth [7] | growth [8] | growth [9] | growth [10]
Cc1cccc(NCC(=O)N2CCN(c3ncnc4c3cnn4-c3ccccc3)CC2)c1 | 46.7% (inactive) | 53.7% (inactive) | 76.9% (inactive) | 34.3% (inactive) | 93.8% (inactive) | 45.4% (inactive) | 47.8% (inactive) | 108% (inactive) | 62.7% (inactive) | 58.2% (inactive)
COc1ccc(N=Nc2c(N)nn3c(N)c(C#N)c(-c4ccccc4)nc23)cc1 | 97.6% (inactive) | 38.9% (inactive) | 40.8% (inactive) | 28.4% (inactive) | 57.4% (inactive) | 25.7% (inactive) | 15.9% (inactive) | 113% (inactive) | 72.7% (inactive) | 72.8% (inactive)
COc1ccc(-c2nnc3c(/C=C/c4ccc(Br)cc4)nc4ccccc4n23)cc1 | 92.9% (inactive) | 54% (inactive) | -22.7% (active) | 41.1% (inactive) | 99.4% (inactive) | 23% (inactive) | 27.8% (inactive) | 92.6% (inactive) | 8.22% (active) | 1.9% (active)
Cn1cc(Nc2ncnc(-c3ccc(N4CCCC4)c(C#N)c3)n2)cn1 | 88.4% (inactive) | 95.3% (inactive) | 70.7% (inactive) | 41.9% (inactive) | 66.2% (inactive) | 52.3% (inactive) | 22.4% (inactive) | 42.6% (inactive) | 72.2% (inactive) | 65.5% (inactive)
CCN1C(=O)N(CC)C2NNC(Sc3c(C(=O)O)c4ccccc4n(CCC(C)C)c3=O)=NC21 (stereo not given) | 22.3% (inactive) | 20.8% (inactive) | 16.3% (inactive) | 28.1% (inactive) | 62.1% (inactive) | 24% (inactive) | 38.9% (inactive) | 76.4% (inactive) | 7.16% (active) | 3.81% (active)
COC(=O)c1cccc(Oc2ccc(NC(=O)Nc3cc(C(F)(F)F)ccc3F)cc2)c1 | 73.1% (inactive) | 60.9% (inactive) | 75.7% (inactive) | 73.9% (inactive) | 88.5% (inactive) | 56.4% (inactive) | 62.4% (inactive) | 94.9% (inactive) | 65% (inactive) | 64.7% (inactive)
COc1c(F)ccc(C(=O)Nc2ccc3nc(NC(=O)C4CCCN(S(=O)(=O)c5ccc(C(C)(C)C)cc5)C4)sc3c2)c1F (stereo not given) | 71.3% (inactive) | 59% (inactive) | 57% (inactive) | 44.3% (inactive) | 93.6% (inactive) | 63.4% (inactive) | 69.3% (inactive) | 84.7% (inactive) | 57.9% (inactive) | 29.7% (inactive)
Nc1nnc(-c2cncc(Br)c2)c(-c2c[nH]c3ccc(Br)cc23)n1 | 55.4% (inactive) | 65.7% (inactive) | 57.6% (inactive) | 34.8% (inactive) | 97.7% (inactive) | 56.5% (inactive) | 46% (inactive) | 92.7% (inactive) | 44.1% (inactive) | 33% (inactive)
O=C1CCC(N2C(=O)c3cccc(NCCCCCC(=O)N4CCN(c5ccc6nc7c(nc6c5C(F)(F)F)C(=O)c5ncccc5C7=O)CC4)c3C2=O)C(=O)N1 (stereo not given) | -74.6% (active) | -59.6% (active) | -79.6% (active) | -94.5% (active) | -9.44% (active) | -70.8% (active) | -78.8% (active) | -80.7% (active) | -23.1% (active) | -25.6% (active)
S=C(NCCc1ccccc1)Nc1ccc(OCc2nc3ccc(Cl)cc3[nH]2)cc1 | 16.5% (inactive) | 33.1% (inactive) | 11.6% (inactive) | 13.9% (inactive) | 62.4% (inactive) | 14% (inactive) | 25.2% (inactive) | 95.6% (inactive) | 9.55% (active) | 13.8% (inactive)
COc1ccc2[nH]c(O)c(N=Nc3nc(-c4ccc(C#N)cc4)cs3)c2c1 | 95.8% (inactive) | 63.9% (inactive) | 20.3% (inactive) | 18.3% (inactive) | 55.3% (inactive) | 22.2% (inactive) | 35.4% (inactive) | 13.2% (inactive) | 86.4% (inactive) | 84.2% (inactive)
O=C(c1ccc(O)cc1)C1[C@H](c2ccccc2Br)[C@@H](c2ccccc2)NC12C(=O)Nc1ccccc12 (stereo not given in full) | -3.4% (active) | 28.3% (inactive) | 30.2% (inactive) | 28.9% (inactive) | 49.9% (inactive) | 25.9% (inactive) | 23.6% (inactive) | 52.1% (inactive) | 21.3% (inactive) | 3.1% (active)
C=CC(=O)N1CCN(c2ccc3nc4c(nc3c2C(F)(F)F)C(=O)c2ncccc2C4=O)CC1 | 39.8% (inactive) | 30.4% (inactive) | -44% (active) | 35.7% (inactive) | 111% (inactive) | 28.3% (inactive) | 36% (inactive) | 134% (inactive) | -17.5% (active) | -37.8% (active)
CC(=O)Nc1cccc(-n2c(COc3ccc(I)cc3)nc3ccccc32)c1 | 82.8% (inactive) and 118% (inactive) | 86% (inactive) and 102% (inactive) | 95.7% (inactive) and 111% (inactive) | -67.3% (active) and 90% (inactive) | 102% (inactive) and 104% (inactive) | -78.2% (active) and 116% (inactive) | 56.7% (inactive) and 105% (inactive) | 114% (inactive) and 136% (inactive) | 90.4% (inactive) and 96.2% (inactive) | 83.6% (inactive) and 102% (inactive)
COc1ccc(-c2cc(-c3ccccc3)c(C#N)c(=O)[nH]2)cc1S(N)(=O)=O | 104% (inactive) | 95.9% (inactive) | 124% (inactive) | 89.8% (inactive) | 96.8% (inactive) | 103% (inactive) | 96.4% (inactive) | 91.2% (inactive) | 113% (inactive) | 136% (inactive)
COc1ccc2[nH]c(O)c(N=Nc3nc(-c4ccccc4)cs3)c2c1 | 83.7% (inactive) | 14.4% (inactive) | 2.85% (active) | 4.1% (active) | 25.5% (inactive) | -16.5% (active) | 14% (inactive) | -34.8% (active) | 44% (inactive) | 42.5% (inactive)
CN1C(=O)/C(=C\C(=O)c2cc3ccccc3oc2=O)c2ccccc21 | 65.1% (inactive) | 63.6% (inactive) | 66.3% (inactive) | 53.6% (inactive) | 98% (inactive) | 25.3% (inactive) | 65.2% (inactive) | 160% (inactive) | 43.4% (inactive) | 50.4% (inactive)
COc1ccc(-c2cc(C(=O)Oc3ccc(C=O)cc3OC)nn2-c2ccc(S(C)(=O)=O)cc2)cc1 | 110% (inactive) | 98% (inactive) | 90.7% (inactive) | 78.2% (inactive) | 147% (inactive) | 106% (inactive) | 98.3% (inactive) | 126% (inactive) | 83.6% (inactive) | 86.6% (inactive)
COc1cc(/C=C/C(=O)c2cnn(-c3cc(=O)[nH]c4ccc(Cl)cc34)c2C)cc(OC)c1OC | -80.6% (active) | -4.28% (active) | 0.0215% (active) | -72.6% (active) | 0.154% (active) | -35.4% (active) | -68.4% (active) | -21.5% (active) | -16.7% (active) | -10.9% (active)
NC1(c2ccc(-c3ccc4ncnc(NCc5ccccc5)c4c3)cn2)COC1 | 112% (inactive) and 113% (inactive) | 111% (inactive) and 100% (inactive) | 105% (inactive) and 101% (inactive) | 99.8% (inactive) and 85.4% (inactive) | 108% (inactive) | 102% (inactive) and 109% (inactive) | 94.8% (inactive) and 103% (inactive) | 118% (inactive) and 134% (inactive) | 106% (inactive) and 102% (inactive) | 112% (inactive) and 101% (inactive)
COc1cncc(-c2ccc3ncnc(N4CCc5ccc(Cl)cc54)c3c2)c1 | 30.6% (inactive) | -29.3% (active) | 20.3% (inactive) | 1.93% (active) | 8.96% (active) | 10.5% (inactive) | 8.52% (active) | 33.2% (inactive) | -1.98% (active) | 4.34% (active)
Nc1nn2c(-c3cc4cc(Br)ccc4oc3=O)ccnc2c1N=Nc1ccccc1 | 16.1% (inactive) | 36.4% (inactive) | -24.4% (active) | 30.2% (inactive) | 39.9% (inactive) | 0.225% (active) | 15.1% (inactive) | -17% (active) | 94.5% (inactive) | 87.1% (inactive)
O=C(Nc1ccc(Cl)c(C(F)(F)F)c1)N1CCN(c2cc(-c3cn(-c4ccccc4)nc3-c3cccc(O)c3)ccn2)CC1 | -66.9% (active) | -0.99% (active) | 4.12% (active) | 5.37% (active) | 8.9% (active) | 3.14% (active) | 9.06% (active) | 38.9% (inactive) | 0.607% (active) | 1.52% (active)
O=C1c2cccc3c(N4CCN(c5ccccc5)CC4)ccc(c23)C(=O)N1c1cccc(-c2nn(-c3ccccc3)cc2-c2nc3ccccc3s2)c1 | 106% (inactive) | 86.6% (inactive) | 103% (inactive) | 68.1% (inactive) | 129% (inactive) | 94.9% (inactive) | 83.3% (inactive) | 126% (inactive) | 98.8% (inactive) | 99.4% (inactive)
CC1(C)CC(=O)C2=C(C1)OC(N)=C(c1nc3ccccc3[nH]1)C2c1ccc(Cl)cc1 (stereo not given) | 43.5% (inactive) and 112% (inactive) | 57% (inactive) and 100% (inactive) | 79.7% (inactive) and 105% (inactive) | 71.2% (inactive) and 86.4% (inactive) | 71.7% (inactive) and 106% (inactive) | 62.4% (inactive) and 106% (inactive) | 63.9% (inactive) and 103% (inactive) | 66.9% (inactive) and 149% (inactive) | 31.8% (inactive) and 102% (inactive) | 17.6% (inactive) and 103% (inactive)
